PubChem BioAssay (NCI)
This is part of a sample that, as a whole, favours compounds with a hit. Of some 83,000 tested, about 20% had one in any assay.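 How to read the values: 0–100, growth inhibition (40 = 60% inhibited); 0, no net growth; -100 to 0, cell death (-40 = 40% of starting cells died; -100 = all dead).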 Values without a mark were called inactive. Activity calls are given as the source filed them. How the source made its calls: active means growth percent below 10; inactive means the rest.

What was measured:
Test in all cases: NCI-60 one-dose screen, 48 h (100 = growth as untreated, 0 = no growth, -100 = all killed)
SR leukemia = conditions: 10 µM unless noted
RPMI-8226 leukemia = conditions: 10 µM unless noted
OVCAR-8 ovarian = conditions: 10 µM unless noted
OVCAR-5 ovarian = conditions: 10 µM unless noted
OVCAR-4 ovarian = conditions: 10 µM unless noted
SK-OV-3 ovarian = conditions: 10 µM unless noted
IGROV1 ovarian = conditions: 10 µM unless noted
OVCAR-3 ovarian = conditions: 10 µM unless noted
HS 578T breast = conditions: 10 µM
NCI/ADR-RES ovarian = conditions: 10 µM unless noted
T-47D breast = conditions: 10 µM unless noted
BT-549 breast = conditions: 10 µM unless noted
MDA-MB-435 melanoma = conditions: 10 µM unless noted
SW-620 colon = conditions: 10 µM unless noted
MCF7 breast = conditions: 10 µM unless noted
HCT-116 colon = conditions: 10 µM unless noted
HCC-2998 colon = conditions: 10 µM
KM12 colon = conditions: 10 µM unless noted

| SMILES | growth (SR leukemia) | growth (RPMI-8226 leukemia) | growth (OVCAR-8 ovarian) | growth (OVCAR-5 ovarian) | growth (OVCAR-4 ovarian) | growth (SK-OV-3 ovarian) | growth (IGROV1 ovarian) | growth (OVCAR-3 ovarian) | growth (HS 578T breast) | growth (NCI/ADR-RES ovarian) | growth (T-47D breast) | growth (BT-549 breast) | growth (MDA-MB-435 melanoma) | growth (SW-620 colon) | growth (MCF7 breast) | growth (HCT-116 colon) | growth (HCC-2998 colon) | growth (KM12 colon) |
| --- | --- | --- | --- | --- | --- | --- | --- | --- | --- | --- | --- | --- | --- | --- | --- | --- | --- | --- |
| CNC(=O)c1cnc(C)nc1-c1cc(C(C)(C)C)c(O)c(C(C)(C)C)c1 | 85% | 77.8% | 105% | 102% | 89.7% | 97.5% | 103% | 116% | 106% | 110% | 99.3% | 101% | 98.5% | 112% | 93.4% | 96.3% | 127% | 96.4% |
| Clc1nc(Cl)c2ncn(C/C=C\Cn3cnc4c(Cl)nc(Cl)nc43)c2n1 | -48.2% (active) | -61.2% (active) | -57.4% (active) | -9.17% (active) | -89.2% (active) | 32.8% | -82.3% (active) | -97% (active) | -41.5% (active) | 30.1% | -44.4% (active) |  | -66.9% (active) | -52.6% (active) | -78% (active) | -71% (active) |  |  |
| CC(C)n1c(NCCc2ccc(O)c(O)c2)nc2c1c(=O)n(C)c(=O)n2C | 87.2% | 77.4% | 104% | 79.2% | 90.9% | 108% | 110% | 102% | 99.5% | 93.1% | 93.7% | 84.5% | 98.5% | 102% | 95.4% | 97% | 86.9% | 91% |
| CC/C=C\C[C@H]1C/C=C2/C(=O)C=C[C@@H]2C/C=C\CCCC(=O)O1 | 0.487% (active) | -19.1% (active) | 10% (active) | 21.7% | 10.6% | 60.2% | -26.7% (active) | -47.3% (active) | 36.4% | -1.72% (active) | 39.7% | -20.4% (active) | -45.5% (active) | -51% (active) | -1.97% (active) |  | -79.4% (active) | -68.7% (active) |
| O=C1OCC2=C1C(c1cccc(F)c1)c1cc3c(cc1N2CCO)OCCO3 (stereo unspecified) | 12.3% | 22.1% | 24.4% | 30.8% | 45% | 27.1% | 26.3% | -13.9% (active) | 31.4% | 6.36% (active) | 46.8% | 43.6% | -40.7% (active) | 26.8% | 15.6% |  | 8.09% (active) | 14% |
| CC(=O)C1CC(C)CCC1C(C)C (stereo unspecified) | 78.9% | 56.3% | 109% | 105% | 61.4% | 108% | 99.2% | 94.7% | 106% | 86.4% | 71.9% |  | 121% | 106% | 85.3% | 61.6% | 104% | 98% |
| COC(=O)C1CCc2sc3ncnc(Nc4cn[nH]c4C(=O)Nc4ccc(CN5CCN(C)CC5)cc4)c3c21 (stereo unspecified) | -25.7% (active) | 8.36% (active) | 16.6% | -2.74% (active) | 23.5% | 6.43% (active) | 4.94% (active) | 11.4% | -3.1% (active) | 54.4% | 17.8% | -0.677% (active) | 22.3% | -10.9% (active) | 4.8% (active) | 3.34% (active) | 27.2% | 9.84% (active) |
| COc1cc(NC2CCC(=O)N2c2ccc(Cl)cc2Cl)cc(OC)c1OC (stereo unspecified) | 95.6% | 102% | 103% | 99.5% | 101% | 102% | 105% | 101% | 102% | 99.5% | 98.3% |  | 94.9% | 96.8% | 96.6% | 97.1% | 95.7% | 97.7% |
| Fc1ccc(NCc2cn(-c3ccccc3)nc2-c2ccc(OCc3ccccc3)cc2)cc1Cl | 96.1% | 98% | 105% | 86.6% | 97.5% | 82.3% | 96.9% | 97.3% | 104% | 95.4% | 79.8% | 89.6% | 102% | 108% | 94.1% | 76.8% | 102% | 98% |
| C=CCC(=O)N[C@H](/C=C/C(=O)O)Cc1ccc(-c2cc(Cl)cc(Cl)c2)cc1 | 82% | 96.6% | 92.7% | 92% | 98.6% | 87.3% | 114% | 108% | 97% | 107% | 81% |  | 103% | 104% | 92.7% | 82.5% | 101% | 98.5% |
| CN(N)c1nc2sc3c(c2c(=O)[nH]1)CCCC3 | 104% | 103% | 102% | 131% | 103% | 82.7% | 90.1% | 99.7% | 94.6% | 104% | 76.6% | 91.2% | 97.1% | 101% | 83.4% |  | 96% | 95.7% |
| COc1ccc2c(CCCC(c3ccccc3)c3ccccc3)c3[n+](cc2c1OC)CCc1cc2c(cc1-3)OCO2 | -35% (active) | -38.8% (active) | -47.6% (active) | 31.8% | -81.3% (active) | -13.4% (active) | 5.13% (active) | -74.6% (active) | -16.8% (active) | 71.7% | -15.6% (active) | -65.6% (active) | -90.7% (active) | 0.287% (active) | -3.37% (active) |  | -81.9% (active) | -65% (active) |
| COc1ccc2nc3cc(Cl)ccc3c(Nc3ccc(N(C)C)cc3)c2c1 | 1.55% (active) | 27.2% | 90.5% | 110% | 88.7% | 85.7% | 97% | 95.9% | 109% | 87.1% | 86.3% | 72.1% | 99.9% | 95.1% | 83.5% | 96.9% | 91.9% | 83.1% |
| COc1cc(-c2nc(C(=O)Nc3ccc(C)cc3)nn2-c2ccc(F)c(F)c2)cc(OC)c1OC | 91.8% | 103% | 103% | 117% | 103% | 89.1% | 86.9% | 107% | 121% | 93.6% | 77.1% | 100% | 93.3% | 110% | 95.1% | 95.7% | 86.6% | 102% |
| c1ccc2c(c1)CCN(NCCN1CCCC1)C2 | 103% | 95.5% | 101% | 94.7% | 106% | 84.6% | 96.3% | 99.9% | 85.6% | 96.1% | 91.4% | 99.8% |  | 94.8% | 96.5% |  | 95% | 100% |
| COC(=O)[C@]12CC[C@@H](C)[C@H](C)[C@@H]1C1=CC[C@@H]3[C@@]4(C)C(C=O)=C[C@@](C)(COS(C)(=O)=O)C4=CC[C@@]3(C)[C@]1(C)CC2 | -15.6% (active) | -4.75% (active) | -12% (active) | -35.9% (active) | -61.1% (active) | 17.1% | -24.1% (active) | -85.7% (active) | -24.1% (active) | -25.4% (active) | -10.6% (active) | -43.5% (active) | -73.8% (active) | -85.2% (active) | -16.8% (active) | -81.2% (active) | -83.5% (active) | -73% (active) |
| CCCCCCCC(=O)SCC/C=C/[C@@H]1CC(=O)NCc2cc(ccn2)C2=N[C@@](C)(CS2)C(=O)N[C@@H](C(C)C)C(=O)O1 | 14.3% | 13.6% | 6.26% (active) | 2.85% (active) | 10.9% | -22.6% (active) | -8.98% (active) | -22.9% (active) | -8.43% (active) | 4.18% (active) | -6.31% (active) | 36.4% | -22.1% (active) | -1.73% (active) | 14.1% | -17.2% (active) | -67.8% (active) | -3.5% (active) |
| Cc1nn(-c2nc3ccccc3[nH]2)c2c1C(c1ccc(O)cc1)CC(=O)N2 (stereo unspecified) | 53.7% | 101% | 55.3% | 109% | 112% | 84.3% | 75.9% | 93.2% | 28.1% | 88.5% |  | 92.7% | 104% | 93.5% | 109% | 101% | 123% | 60.3% |
